Rows were chosen to be rich in hits. Some 1.8% of all compounds tested hit in one or more screens of this group.
TRPML1 agonist: qHTS for Agonists of the Human Mucolipin Transient Receptor Potential 1 (TRPML1); Mucolipin-1 (Homo sapiens), Q9GZU1; TRPML1-expressing cells, Ca2+ dye fluorescence, FDSS; activation, % (concentration not given with the values); 410,000 tested, 0.12% active; AID 624414, 2012; in the data active = activation above about 50%; inconclusive = mostly about 30% to 49%; note: 0% is about no effect
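Kinetic FDSS Ca2+ read in Tet-induced TRPML1-DL cells (ABD Ca8 dye plus quencher, 45-90 min RT loading): baseline, then compound, then 110 s agonist window; EC80 agonist 54-4 at 4uM final added afterwards for a 110 s antagonist window.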
TRPML1 inh: qHTS for Inhibitors of the Human Mucolipin Transient Receptor Potential 1 (TRPML1); Mucolipin-1 (Homo sapiens), Q9GZU1; TRPML1-inducible cells, Ca2+ dye fluorescence, FDSS; stronger effect = lower value; inhibition of EC80 agonist-evoked calcium signal; activity change, negative = inhibition, % (test concentration not listed); 390,000 tested, 0.02% active; AID 624415, 2012; in the data active = activity change below about -50%; inconclusive = between about -30% and that limit;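 note: stimulus is agonist 54-4 at its EC80 concentration; % is set by controls: 0 for no effect and ±100 for the full control effect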
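Calcium fluorescence in TRPML1-DL cells induced overnight with Tet: a 110 s read after compound pin addition, then a 110 s antagonist read after challenge with 54-4 at 4 uM final (EC80).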
GLP1R cytotox: qHTS of GLP-1 Receptor Inverse Agonists: Cytotox Screen. Potency, µM (top dose mostly 38.3 µM), inactives show at the highest dose activity change, negative = inhibition, most hits filed as inhibitors. HEK293 cAMP-luciferase reporter cells, luminescence, 24 h. 410,000 tested, 0.13% active;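 note: loss of luciferase light is scored as toxicity; potency is the fitted concentration of half-maximal effect; % is set by controls: 0 for no effect and ±100 for the full control effect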
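A 23 nL compound transfer followed 12 hours of cell culture at 37 deg C; exposure then lasted 24 hr. Luciferase assay detection reagent was dispensed and plates read for luminescence after a 12 min room-temperature wait.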
GLP1R inv ag: qHTS of GLP-1 Receptor Inverse Agonists (Inhibition Mode). Glucagon-like peptide 1 receptor (Homo sapiens), P43220. HEK293 GLP-1R CRE-luciferase, luminescence, 24 h; GLP-1R form is constitutively active. Potency, µM (series often up to 38.3 µM), for the others: at the highest dose activity change, negative = inhibition, usual class: inhibitors. 410,000 tested, 1.6% active. AID 624417, 2012; note: potency is the fitted concentration of half-maximal effect; % is set by controls: 0 for no effect and ±100 for the full control effect; nearly all actives have a fitted effect of over 55% in size
Target sequence (P43220 whole entry, looked up): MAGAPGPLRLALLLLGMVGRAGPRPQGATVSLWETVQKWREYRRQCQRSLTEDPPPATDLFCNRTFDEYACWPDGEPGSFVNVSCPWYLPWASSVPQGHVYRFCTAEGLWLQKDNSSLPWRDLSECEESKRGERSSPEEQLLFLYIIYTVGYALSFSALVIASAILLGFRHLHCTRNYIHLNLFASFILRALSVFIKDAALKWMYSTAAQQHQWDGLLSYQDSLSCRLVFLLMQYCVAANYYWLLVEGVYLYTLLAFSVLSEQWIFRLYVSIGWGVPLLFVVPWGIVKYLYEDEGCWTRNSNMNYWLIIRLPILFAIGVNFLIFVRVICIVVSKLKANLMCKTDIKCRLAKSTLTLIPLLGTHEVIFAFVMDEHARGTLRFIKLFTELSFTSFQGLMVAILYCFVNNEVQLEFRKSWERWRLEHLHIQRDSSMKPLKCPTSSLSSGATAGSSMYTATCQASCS
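Cells are plated, allowed 12 hours at 37 deg C, then treated with compounds for 24 hr before luciferase detection reagent is added and luminescence is read after 12 min at room temperature. The HEK293 line carries constitutively active GLP-1R with a cAMP-responsive reporter.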
GLP1R ag: qHTS of GLP-1 Receptor Agonists; Potency, µM (highest dose often 45.6 µM), without a hit: at the highest dose activation, hits mostly activators; AID 624172, 2012; Glucagon-like peptide 1 receptor (Homo sapiens), P43220; HEK293 GLP-1R CRE-luciferase, luminescence, 4-6 h; cells express a hypersensitive GLP-1R form; 380,000 tested, 0.007% active; note: potency is the fitted concentration of half-maximal effect; % of control where 0% means no effect
An asterisk follows results filed as active. Unless noted, calls come from the whole dose curve; as a rule, active = well fitted curve in the direction sought with a large enough effect; inconclusive = small, poorly fitted or top-dose-only effect, or another doubt; inactive = no such curve, though single readings can be large; an effect the other way counts as inactive or inconclusive.

What do the screens show for `Cc1cc(Br)ccc1OCCNCc1ccccc1`?
TRPML1 agonist: 1; TRPML1 inh: -5; GLP1R cytotox: 3%; GLP1R inv ag: 8.9µM*; GLP1R ag: 40%

Results for COc1ccc2c(Sc3ccccc3)c(C(=O)NCCc3ccc(Cl)cc3)[nH]c2c1 ?
TRPML1 agonist: 1; TRPML1 inh: 2; GLP1R cytotox: -1%; GLP1R inv ag: -1%

Results for c1ccc(-n2cc(CN3CCCC3)c(-c3ccc4c(c3)OCO4)n2)cc1 ?
TRPML1 agonist: 0; TRPML1 inh: -7; GLP1R cytotox: -6%; GLP1R inv ag: inconclusive; GLP1R ag: -1%

How did CC1CCc2c(sc3nnn(CC(=O)Nc4cccc(C(F)(F)F)c4)c(=O)c23)C1 (configuration not stated) do in these assays?
TRPML1 agonist: 1; TRPML1 inh: -9; GLP1R cytotox: 5%; GLP1R inv ag: 3%

Results for CCCC[C@H]1CCCO[C@@](C(=O)NCc2ccc(C)o2)(C(F)(F)F)C1 ?
TRPML1 agonist: 0; TRPML1 inh: 27

What do the screens show for `CN(C)CCCNC(=O)c1cc2sc3ccccc3c2s1`?
TRPML1 agonist: 0; TRPML1 inh: -18; GLP1R cytotox: inconclusive; GLP1R inv ag: 4µM*; GLP1R ag: 6%

What do the screens show for `N#C[C@H]1C[C@H]2C[C@@H]2N1C(=O)[C@@H](N)C12CC3CC(CC(O)(C3)C1)C2`?
GLP1R ag: -4%

How did O=C(Nc1cc(Cl)ccc1Cl)c1ccco1 do in these assays?
TRPML1 agonist: -1; TRPML1 inh: 1; GLP1R cytotox: 11%; GLP1R inv ag: 29%; GLP1R ag: 0%

How did COc1ccc(CN2CCN(C(=O)CC(C)C)CC2)cc1Br do in these assays?
TRPML1 agonist: 1; TRPML1 inh: 12; GLP1R cytotox: 4%; GLP1R inv ag: -1%; GLP1R ag: 5%

Results for COc1cc([N+](=O)[O-])ccc1NC(=O)NCC1CCN(Cc2ccc(Cl)cc2)CC1 ?
TRPML1 agonist: 4; TRPML1 inh: 13; GLP1R cytotox: inconclusive; GLP1R inv ag: 10µM*; GLP1R ag: 1%

How did c1ccc2c(c1)OC(CCCN1CCCCC1)c1ccccc1S2 (configuration not stated) do in these assays?
TRPML1 agonist: 1; TRPML1 inh: -6; GLP1R cytotox: -17%; GLP1R inv ag: 7.9µM*; GLP1R ag: 0%

Results for CN(C)S(=O)(=O)c1cccc(NC(=O)COC(=O)c2cc(-c3cccc(Br)c3)nc3ccccc23)c1 ?
TRPML1 agonist: 1; TRPML1 inh: 13; GLP1R cytotox: -9%; GLP1R inv ag: 10µM*; GLP1R ag: -25%

What do the screens show for `COc1ccc(Cl)cc1NC(=O)C(C)N(C)Cc1ccc(C(F)(F)F)cc1` (configuration not stated)?
TRPML1 agonist: 0; TRPML1 inh: 5; GLP1R cytotox: 63%; GLP1R inv ag: 8.9µM*; GLP1R ag: 9%

What do the screens show for `O=C(/C=C/c1cnc2ccccc2n1)NC12CC3CC(CC(C3)C1)C2`?
TRPML1 agonist: 3; TRPML1 inh: 3; GLP1R cytotox: -20%; GLP1R inv ag: 2.5µM*; GLP1R ag: -1%

What do the screens show for `Oc1ccc(Cl)c2cccnc12`?
TRPML1 agonist: 0; TRPML1 inh: -3; GLP1R cytotox: 7%; GLP1R inv ag: 10µM*; GLP1R ag: -2%

Results for CN1CCN(C(=O)CCCN2C(=O)/C(=C/c3ccc(Cl)cc3)SC2=S)CC1 ?
TRPML1 agonist: 0; TRPML1 inh: 2; GLP1R cytotox: inconclusive; GLP1R inv ag: 10µM*; GLP1R ag: -2%

High-throughput results as filed in PubChem BioAssay.
